The list is not random: actives were taken first. Their share in the collection is about 5.7%.
S2 tox – Viability Counterscreen for Primary qHTS for Inhibitors of ATXN expression. Potency, µM (highest dose often 56.7 µM), usual class: cytotoxic. AID 651635, 2014. 0.49% of 400,000 active. S2 cells (HEK-293 line with an ATXN2-luciferase reporter) viability, CellTiter-Fluor protease fluorescence, 24 h; also: potency is read from the fitted curve at half-maximal effect; nearly all actives have a fitted effect of over 40% in size
ATXN2 expr inh – Primary qHTS for Inhibitors of ATXN expression; 0.72% of 360,000 active; Potency, µM (top dose mostly 57 µM), without a hit: at the highest dose activity change, negative = inhibition, usual class: inhibitors; HEK-293 ATXN2-luciferase reporter, luminescence, 24 h; also: potency is read from the fitted curve at half-maximal effect; % is scaled to controls: 0 for no effect and ±100 for the full control effect; nearly all actives have a fitted effect of over 55% in size
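ATXN2-luciferase reporter cells (luciferase flanked by upstream and downstream ATXN2 gene portions) were treated 24 h at 37 °C with compounds at up to 57 uM. SteadyGlo luminescence gave expression; GF-AFC fluorescence gave viability.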
HepG2 viability – qHTS for Inhibitors of TGF-b: Cytotox Counterscreen; HepG2 CAGA-GFP viability, ATP luminescence, 18 h; 0.76% of 410,000 active; Potency, µM (highest dose often 46.1 µM), inactives show top-dose activity change, negative = cytotoxicity, actives largely listed as cytotoxic; also: potency is read from the fitted curve at half-maximal effect
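CellTiter-Glo luminescence gave cytotoxicity after 18 hours at 37 degrees C. The cells were HepG2 CAGA-GFP in 1% FBS DMEM, stimulated with 500 pg/mL TGF-beta after compound addition. %Activity was normalised to no-cell wells (complete cell-killing) and DMSO (no toxicity), and curves were fitted and classified.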
TGFb SMAD3 inh – qHTS for Inhibitors of TGF-b. HepG2 CAGA-GFP TGF-b/SMAD3 reporter, GFP fluorescence, 18 h; TGF-beta stimulated, 500 pg/mL final. Potency, µM (doses to about 46.1 µM), without a hit: at the top dose activity, negative = inhibition, most hits filed as inhibitors. 1.2% of 410,000 active. AID 588855, 2011; also: potency is read from the fitted curve at half-maximal effect; % is scaled to controls: 0 for no effect and ±100 for the full control effect; nearly all actives have a fitted effect of over 65% in size
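HEPG2 CAGA-GFP, 1000 cells/well; 2 h settle, 37 C; cpd via pin tool; TGF-b 500 pg/mL final; 18 h, 37 C; GFP imaging ex488/em500-530; %Activity normalised to -TGF-b and +DMSO controls; CRC fit, curve class.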
IL1B secr inh – qHTS for Inhibitors of Inflammasome Signaling: IL-1-beta AlphaLISA Primary Screen | THP-1 LPS/ATP IL-1B secretion, AlphaLISA, 16 h; stronger effect = lower value | activity change, % at 57.5 µM | 4.7% of 360,000 active | AID 743279, 2014; in the data active = activity change below about -50%; inconclusive = mostly about -30% to -49%; also: % is scaled to controls: 0 for no effect and ±100 for the full control effect
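THP-1 cells pretreated 1 hr with compounds (up to 57.5 uM final), then stimulated with LPS (250 ng/mL final) plus ATP (1.25 mM final); secreted IL-1B measured by AlphaLISA after 16 hr, decreased signal indicating inhibition.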
Numbers without * were called inactive; i = inactive; ? = inconclusive; . = no result given. Unless noted, calls follow the shape of the dose curve; as a rule, active = well fitted curve in the direction sought with a large enough effect; inconclusive = small, poorly fitted or top-dose-only effect, or another doubt; inactive = no such curve, though single readings can be large; an effect the other way counts as inactive or inconclusive.

SMILES | S2 tox | ATXN2 expr inh | HepG2 viability | TGFb SMAD3 inh | IL1B secr inh
Cc1c(C(=O)NCCc2ccc(Cl)cc2)cccc1-n1cnc2cccnc21 | . | . | 4.2% | 0.0% | .
Cc1ccc2occ(-c3cc(-c4ccc(F)cc4)nc4c3COc3ccc(F)cc3-4)c(=O)c2c1 | i | 10.8% | -3.6% | -21.1% | .
COc1ccccc1-n1c2nc3ccccc3nc2c2c(=O)n(-c3cc(C)cc(C)c3)cnc21 | i | -18.7% | -10.1% | 0.0% | -94.6*
Cc1cccc(C)c1NC(=O)CSc1nnc(-c2ccco2)c(-c2ccco2)n1 | i | -14.5% | -12.4% | -26.1% | -76.6*
O=C(C[n+]1ccccc1)c1ccc(I)cc1 | . | . | 4.8% | 3.5% | .
Cc1ccc(C(C)OC(=O)C2(C)CCC(C(=O)O)C2(C)C)cc1 (stereo unspecified) | i | 14.0% | . | . | .
COc1cccc(NC(=O)CN2C(=O)CSc3ccc(S(=O)(=O)N4CCC(C)CC4)cc32)c1 | i | ? | -7.0% | ? | -89.0*
COc1cccc(Cn2c(=O)n(-c3ccccc3C)c(=O)c3c2c2cc(C)ccc2n3C)c1 | i | 206.5% | -4.0% | -27.6% | .
CCOc1ccc(N(CC)C(=O)Cn2cnc3sc(C)c(S(=O)(=O)N4CCN(c5ncccn5)CC4)c3c2=O)cc1 | i | 9.0% | -2.0% | -10.4% | .
O=C(Cn1c(-c2cccs2)cc2ccccc21)N1CCN(c2ccccc2F)CC1 | i | 4.4% | -19.8% | -22.7% | .
Oc1ccc(/C(Cc2ccccn2)=N\Nc2ccccc2)c(O)c1 | i | . | -1.3% | ? | -179.7*
COCCNC(=O)C1CCCN(C(=O)c2ccnc(Cl)c2)CC1 (stereo unspecified) | i | 10.6% | 3.5% | -3.1% | -62.3*
COc1ccc(-c2cc(C(=O)NCC3CCCCC3)[nH]n2)c(C)c1 | i | 6.0% | -20.3% | 0.1% | -8.7
CC1CCN(c2nnc(-c3ccccc3)c3ccccc23)CC1 | . | 17.9% | 6.7% | -17.9% | -99.3*
CS(=O)(=O)c1ccc(C(=O)NNC(=O)c2cc(-c3ccccc3)n[nH]2)cc1 | i | -6.6% | -2.4% | -21.1% | 1.0
CCCCC[C@@H](C)N1C[C@@H](COCc2ccccc2)Oc2cc(N3CC[C@H](N(C)C)C3)ccc2S1(=O)=O | . | ? | . | . | -73.1*
C/C(=N\NC(=O)Cc1csc(N2CCOCC2)n1)c1ccc(Cl)c(Cl)c1 | . | -26.6% | -24.0% | 14.3% | -58.1*
C[C@@H]1CN([C@H](C)CO)C(=O)Cc2cc(NC(=O)Nc3ccccc3)ccc2O[C@@H]1CN(C)Cc1ccc2c(c1)OCO2 | ? | ? | 17.8µM* | 15.8µM* | -64.0*
COC(=O)c1cc2sc(C)cc2n1CC(=O)Nc1ccc(C)cc1Cl | i | 8.4% | -14.4% | 3.6% | .
COc1cc([C@@H]2c3cc4c(cc3[C@@H](O[C@@H]3O[C@@H]5CO[C@@H](C)O[C@H]5[C@H](O)[C@H]3O)[C@H]3COC(=O)[C@H]23)OCO4)cc(OC)c1O | ? | 1.12µM* | -19.7% | 7.9% | 36.7
COc1ccccc1CNS(=O)(=O)c1ccc2c(c1)CC(C)N2C(=O)C1CC1 (stereo unspecified) | ? | . | -73.5% | ? | -0.5
CC(C)COc1ccc(C(=O)Nc2cc(-c3ccccc3)no2)cc1 | . | . | -13.5% | 2.5% | .
Cc1ccn(-c2ccc(-c3ncco3)cc2)c(=O)c1-c1ccc2nc(N)ncc2c1 | . | -12.9% | . | . | .
COCCCNCCC(CCC(C)C)c1ccc2c(c1)OCO2 (stereo unspecified) | i | ? | -33.1% | -7.4% | -70.5*
COc1cc(-c2nnc(NC(=O)CCS(=O)(=O)c3ccccc3)o2)cc(OC)c1OC | ? | 57.4% | -39.8% | 11.2µM* | -54.7*
SMILES | S2 tox | ATXN2 expr inh | HepG2 viability | TGFb SMAD3 inh | IL1B secr inh
COc1ccc(/C(C)=N/OCC(=O)N2CC3(C)CC2CC(C)(C)C3)cc1 (stereo unspecified) | i | -24.0% | -37.4% | -23.2% | -78.2*
CCOc1cc(CNCc2ccncc2)cc(Br)c1OCc1ccc(F)cc1 | ? | ? | -44.8% | -3.8% | -84.1*
C[C@H]1CCCCO[C@H](CN(C)C(=O)C2CCCCC2)[C@@H](C)CN([C@@H](C)CO)C(=O)c2cc(NC(=O)NC3CCCCC3)ccc2O1 | 25.1µM* | -4.8% | -21.3% | -2.5% | -25.2
COc1ccc(C(=O)/C=C/c2ccc(OC)c(COc3ccc(F)cc3)c2)cc1 | i | ? | -26.6% | -17.1% | -93.3*
COc1ccc(NC(=O)CN2C(=O)COc3ccc(S(=O)(=O)N4CCCCC4)cc32)cc1Cl | . | . | -14.4% | ? | .
Cn1ccc2cc(S(=O)(=O)N3CCC(C(=O)NCCc4ccccc4)CC3)ccc21 | i | 3.0% | 0.3% | -9.1% | .
Cc1cccc(N2CCN(C(c3ccccc3)c3nnc(-c4ccccc4Cl)o3)CC2)c1C (stereo unspecified) | i | 4.1% | -16.5% | -6.5% | .
Cc1ccccc1NC(=S)N=Nc1c(O)n(C)c2ccc(S(=O)(=O)N3CCOCC3)cc12 | i | -39.4% | -35.5% | 5.62µM* | -12.6
Nc1ncnc2c1ncn2COC(CO)CO | . | . | -3.6% | 4.9% | .
Cc1c(Cl)cccc1NC(=S)N=Nc1c(O)n(CN2CCOCC2)c2ccccc12 | ? | ? | -27.1% | 5.01µM* | 3.3
COCCSc1ccccc1C(=O)N1CCC(Cc2ccccc2)CC1 | i | -6.2% | -2.3% | -3.8% | -53.8*
Cc1ccc(Cl)cc1-c1cc(C(=O)NCC2CCCCC2)[nH]n1 | ? | -12.9% | -5.5% | 7.8% | -50.8*
Cc1cc(C)c2c(n1)NCCC2 | . | . | -4.6% | ? | .
CC(=O)c1csc(-c2cccc(-c3nc4ccc(Cl)cn4c3NC3CCCCC3)c2)c1 | i | -8.3% | -18.2% | -2.9% | -22.2
O=C(NC(c1ccccc1)c1ccc2ccccc2n1)C1CCN(Cc2ccc(Cl)c(Cl)c2)CC1 (stereo unspecified) | i | ? | -29.3% | ? | ?
CC(C)n1cc(/C=C/c2cc[n+](C)cc2)c2ccccc21 | i | ? | -12.7% | 157.9% | -75.7*
O=C1c2cccc3cccc(c23)C(=O)N1Cc1cccnc1 | i | 17.2% | 22.3% | -18.4% | 23.5
COc1cccc(-c2cc(NC=O)c3ncc(-c4cc(OC)c(OC)c(OC)c4)n3c2)c1 | ? | -29.4% | -9.2% | ? | 106.0
COc1ccccc1Nc1nn2c(=O)c3ccc(C(=O)NCCC4=CCCCC4)cc3nc2s1 | . | 3.16µM* | 5.01µM* | 5.01µM* | .
O=C(C[n+]1cccc2cc(Cl)ccc21)c1cccc([N+](=O)[O-])c1 | . | . | -24.1% | 24.4% | .
Cc1cc(O)c(-c2cc(O)c(C)cc2O)cc1O | ? | . | 22.4µM* | ? | -99.1*
COc1cc2c(cc1OC)CN(C(=O)c1cc(C3CC3)nn1-c1ccccc1)CC2 | i | -16.4% | -29.3% | -22.9% | -55.3*
O=C(NCc1ccc(F)cc1Cl)c1cc(=O)[nH]c2ccc(S(=O)(=O)N3CCCCC3)cc12 | . | . | -5.2% | -10.4% | .
O=C(N/N=C/c1cn(Cc2cccc(F)c2)c2ccccc12)c1cc(O)cc(O)c1 | i | ? | -11.6% | ? | 20.5

Source: PubChem BioAssay
